According to PubChem BioAssay AID1159580 (chemical genetic matrix, 2015):
Where “and” joins values, the source holds several entries; their conditions need not be identical. Equal values may be shown once. Screen size: about 5,500 compounds; about 2,000 (36%) were called active. Another 18% or so got no clear call; they are omitted. Cut-off read from the data, not from the text of the source: active = normalized growth mostly below about 0.91 (no sharp cut-off); inconclusive = no clear call, values can overlap the other calls; inactive = mostly above about 0.92. Some of the results follow.

Test: chemical genetic growth profiling, strain panel (AID 1159580);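 note: tested at 20 µM; growth read once vehicle control cultures reached saturation at 30 °C; 1 = growth at the plate median or of vehicle wells; lower values mean less growth of the strain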
Conditions: S. cerevisiae deletion strains, growth OD

Measured: normalized growth

CCn1cc(C(=O)O)c(=O)c2cc(F)c(N3CCNCC3)cc21
inactive: locus YAL013W, strain DEP1, active compounds read low 1 | locus YAL021C, strain ccr4, active compounds read low 0.967 | locus YAL026C, strain drs2, active compounds read low 0.978 | locus YAL030W, strain snc1, active compounds read low 0.988 | locus YBL061C, strain skt5, active compounds read low 0.991 | locus YBR009C, strain hhf1, active compounds read low 0.983 | locus YBR021W, strain FUR4, active compounds read low 0.905 | locus YBR023C, strain chs3, active compounds read low 0.989 | locus YBR171W, strain sec66, active compounds read low 0.988 | locus YBR229C, strain ROT2, active compounds read low 1.01 | locus YBR231C, strain swc5, active compounds read low 0.986 | locus YBR279W, strain paf1, active compounds read low 0.978 | locus YCL011C, strain gbp2, active compounds read low 0.983 | locus YCL016C, strain dcc1, active compounds read low 0.998 | locus YCL029C, strain bik1, active compounds read low 1 | locus YCL061C, strain MRC1, active compounds read low 0.989 | locus YCL069W, strain vba3, active compounds read low 0.966 | locus YCR088W, strain abp1, active compounds read low 0.992 | locus YDL005C, strain med2, active compounds read low 0.973 | locus YDL035C, strain GPR1, active compounds read low 1 | locus YDL040C, strain nat1, active compounds read low 0.99 | locus YDL074C, strain BRE1, active compounds read low 1.02 | locus YDL101C, strain DUN1, active compounds read low 1 | locus YDL134C, strain PPH21, active compounds read low 0.994 | locus YDL185W, strain tfp1, active compounds read low 0.998 | locus YDL192W, strain arf1, active compounds read low 0.995 | locus YDR001C, strain nth1, active compounds read low 0.98 | locus YDR069C, strain doa4, active compounds read low 0.964 | locus YDR101C, strain arx1, active compounds read low 0.972 | locus YDR137W, strain rgp1, active compounds read low 0.97 | locus YDR159W, strain sac3, active compounds read low 0.948 | locus YDR162C, strain NBP2, active compounds read low 0.997 | locus YDR195W, strain ref2 0.962 | locus YDR297W, strain sur2, active compounds read low 0.992 | locus YDR318W, strain mcm21, active compounds read low 0.995 | locus YDR334W, strain swr1, active compounds read low 0.981 | locus YDR335W, strain msn5, active compounds read low 0.928 | locus YDR388W, active compounds read low 1 | locus YDR392W, strain spt3, active compounds read low 0.873 | locus YDR502C, strain sam2, active compounds read low 1.01 | locus YEL003W, strain gim4, active compounds read low 0.984 | locus YEL037C, strain rad23, active compounds read low 0.976 | locus YEL061C, strain CIN8 (second series), active compounds read low 0.97 | locus YEL061C, strain CIN8, active compounds read low 1.01 | locus YER015W, strain faa2, active compounds read low 0.987 | locus YER016W, strain bim1, active compounds read low 0.986 | locus YER110C, active compounds read low 0.996 | locus YER111C, strain swi4, active compounds read low 0.975 | locus YER155C, strain BEM2 (second series), active compounds read low 0.95 | locus YER155C, strain BEM2, active compounds read low 1.01 | locus YER167W, strain BCK2, active compounds read low 1 | locus YFR010W, strain ubp6, active compounds read low 0.972 | locus YGL078C, strain dbp3, active compounds read low 0.998 | locus YGL086W, strain mad1, active compounds read low 0.992 | locus YGL167C, strain pmr1, active compounds read low 0.985 | locus YGL173C, strain kem1, active compounds read low 0.98 | locus YGL227W, strain vid30, active compounds read low 0.979 | locus YGL240W, strain doc1, active compounds read low 0.973 | locus YGL248W, strain PDE1, active compounds read low 1 | locus YGL253W, strain hxk2, active compounds read low 0.995 | locus YGR078C, strain PAC10, active compounds read low 1 | locus YGR135W, strain pre9, active compounds read low 0.988 | locus YGR229C, strain SMI1, active compounds read low 1.02 | locus YGR252W, strain gcn5, active compounds read low 0.912 | locus YHR013C, strain ard1, active compounds read low 0.928 | locus YHR027C, strain rpn1, active compounds read low 0.987 | locus YHR030C, strain SLT2, active compounds read low 0.999 and 0.974 | locus YHR079C, strain IRE1 (second series), active compounds read low 0.995 | locus YHR079C, strain IRE1, active compounds read low 0.974 | locus YHR094C, strain hxt1, active compounds read low 0.998 | locus YHR129C, strain ARP1, active compounds read low 1 | locus YHR142W, strain chs7, active compounds read low 0.971 | locus YHR200W, strain rpn10, active compounds read low 0.998 | locus YIL066C, strain RNR3, active compounds read low 1.01 | locus YIL073C, strain SPO22, active compounds read low 1 | locus YIL125W, strain kgd1, active compounds read low 1 | locus YIR030C, strain dcg1, active compounds read low 0.999 | locus YJL092W, strain hpr5, active compounds read low 0.982 | locus YJL095W, strain BCK1 (second series), active compounds read low 0.993 | locus YJL095W, strain BCK1, active compounds read low 0.991 and 0.996 | locus YJL115W, strain asf1, active compounds read low 0.976 | locus YJL129C, strain trk1, active compounds read low 0.929 | locus YJL134W, strain LCB3, active compounds read low 1 | locus YJL154C, strain vps35, active compounds read low 0.974 | locus YJL164C, strain tpk1, active compounds read low 0.988 | locus YJL166W, strain qcr8, active compounds read low 1 | locus YJL168C, strain set2, active compounds read low 1 | locus YJL187C, strain SWE1 (second series), active compounds read low 1.01 | locus YJL187C, strain SWE1, active compounds read low 0.985
